Structures are written as SMILES.

Test [1] addresses T1, Serine/threonine-protein kinase TBK1 (Homo sapiens) (UniProt Q9UHD2).
T1 sequence (whole entry): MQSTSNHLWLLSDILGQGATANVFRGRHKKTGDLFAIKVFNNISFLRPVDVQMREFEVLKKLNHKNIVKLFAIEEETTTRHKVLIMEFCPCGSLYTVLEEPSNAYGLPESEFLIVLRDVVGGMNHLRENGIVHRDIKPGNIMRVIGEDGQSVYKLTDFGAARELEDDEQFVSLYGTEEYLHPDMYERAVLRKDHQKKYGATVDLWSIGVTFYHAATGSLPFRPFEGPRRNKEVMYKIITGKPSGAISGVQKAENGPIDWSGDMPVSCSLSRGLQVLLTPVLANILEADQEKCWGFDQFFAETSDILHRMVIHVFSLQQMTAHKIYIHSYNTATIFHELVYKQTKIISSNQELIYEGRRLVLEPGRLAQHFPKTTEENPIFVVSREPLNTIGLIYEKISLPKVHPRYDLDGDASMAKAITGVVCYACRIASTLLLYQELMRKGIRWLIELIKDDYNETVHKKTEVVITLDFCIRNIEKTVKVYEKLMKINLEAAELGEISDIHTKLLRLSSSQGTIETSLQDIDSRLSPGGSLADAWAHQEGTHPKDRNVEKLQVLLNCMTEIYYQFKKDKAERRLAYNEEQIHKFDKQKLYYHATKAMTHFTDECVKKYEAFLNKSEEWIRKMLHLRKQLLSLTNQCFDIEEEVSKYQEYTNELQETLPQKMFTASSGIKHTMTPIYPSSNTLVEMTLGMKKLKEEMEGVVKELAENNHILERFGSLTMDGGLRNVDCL
The conditions noted are these: at 1 µM.

The target of test [2] is T1, Serine/threonine-protein kinase TBK1 (Homo sapiens). The conditions noted are these: at 10 µM.
Test [3] addresses T2, TGF-beta receptor type-1 (Homo sapiens) (UniProt P36897).
T2 sequence (whole entry): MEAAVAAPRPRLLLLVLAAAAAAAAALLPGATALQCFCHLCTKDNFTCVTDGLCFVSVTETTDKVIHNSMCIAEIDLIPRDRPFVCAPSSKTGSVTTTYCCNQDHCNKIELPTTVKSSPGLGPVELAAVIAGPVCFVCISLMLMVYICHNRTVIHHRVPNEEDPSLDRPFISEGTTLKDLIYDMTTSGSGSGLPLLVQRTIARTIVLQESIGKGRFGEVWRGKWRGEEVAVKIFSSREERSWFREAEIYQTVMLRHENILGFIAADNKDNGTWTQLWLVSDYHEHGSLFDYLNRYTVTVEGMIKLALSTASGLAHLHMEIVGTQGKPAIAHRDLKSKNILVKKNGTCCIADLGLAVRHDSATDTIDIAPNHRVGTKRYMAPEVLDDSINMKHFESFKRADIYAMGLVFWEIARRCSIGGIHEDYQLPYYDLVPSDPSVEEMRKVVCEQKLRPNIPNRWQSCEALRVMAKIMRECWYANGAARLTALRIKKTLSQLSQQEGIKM
The conditions noted are these: at 1 µM.

Test [4] concerns the target T2, TGF-beta receptor type-1 (Homo sapiens). The conditions noted are these: at 10 µM.
Test [5] has as its target Insulin-like growth factor 1 receptor (Homo sapiens) (UniProt P08069). Conditions: at 1 µM.
Test [6] has the same target. Conditions: at 10 µM.
Test [7] addresses T3, Inhibitor of nuclear factor kappa-B kinase subunit alpha (Homo sapiens) (UniProt O15111).
T3 sequence (whole entry): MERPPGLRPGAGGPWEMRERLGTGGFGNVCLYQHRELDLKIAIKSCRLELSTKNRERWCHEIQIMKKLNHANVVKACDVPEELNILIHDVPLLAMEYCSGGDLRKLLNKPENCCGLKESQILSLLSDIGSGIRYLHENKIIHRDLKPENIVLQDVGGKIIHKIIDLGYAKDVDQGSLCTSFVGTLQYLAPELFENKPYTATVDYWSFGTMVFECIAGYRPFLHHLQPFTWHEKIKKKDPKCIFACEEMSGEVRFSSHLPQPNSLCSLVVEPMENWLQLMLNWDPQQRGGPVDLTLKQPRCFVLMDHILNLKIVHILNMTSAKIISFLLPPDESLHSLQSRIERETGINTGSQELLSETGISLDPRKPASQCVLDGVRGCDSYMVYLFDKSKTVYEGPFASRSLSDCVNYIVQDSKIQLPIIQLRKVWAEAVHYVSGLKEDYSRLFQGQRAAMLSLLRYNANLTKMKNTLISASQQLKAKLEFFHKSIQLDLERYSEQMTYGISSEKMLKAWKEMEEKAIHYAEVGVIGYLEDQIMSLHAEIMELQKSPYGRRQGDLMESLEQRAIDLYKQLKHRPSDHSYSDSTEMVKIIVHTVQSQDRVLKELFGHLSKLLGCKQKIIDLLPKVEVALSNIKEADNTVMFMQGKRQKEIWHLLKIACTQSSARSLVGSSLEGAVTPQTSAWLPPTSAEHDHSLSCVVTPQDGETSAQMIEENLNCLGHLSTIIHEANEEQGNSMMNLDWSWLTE
The conditions noted are these: at 10 µM.

Test [8] deals with T4, Inhibitor of nuclear factor kappa-B kinase subunit beta (Homo sapiens) (UniProt O14920).
T4 sequence (whole entry): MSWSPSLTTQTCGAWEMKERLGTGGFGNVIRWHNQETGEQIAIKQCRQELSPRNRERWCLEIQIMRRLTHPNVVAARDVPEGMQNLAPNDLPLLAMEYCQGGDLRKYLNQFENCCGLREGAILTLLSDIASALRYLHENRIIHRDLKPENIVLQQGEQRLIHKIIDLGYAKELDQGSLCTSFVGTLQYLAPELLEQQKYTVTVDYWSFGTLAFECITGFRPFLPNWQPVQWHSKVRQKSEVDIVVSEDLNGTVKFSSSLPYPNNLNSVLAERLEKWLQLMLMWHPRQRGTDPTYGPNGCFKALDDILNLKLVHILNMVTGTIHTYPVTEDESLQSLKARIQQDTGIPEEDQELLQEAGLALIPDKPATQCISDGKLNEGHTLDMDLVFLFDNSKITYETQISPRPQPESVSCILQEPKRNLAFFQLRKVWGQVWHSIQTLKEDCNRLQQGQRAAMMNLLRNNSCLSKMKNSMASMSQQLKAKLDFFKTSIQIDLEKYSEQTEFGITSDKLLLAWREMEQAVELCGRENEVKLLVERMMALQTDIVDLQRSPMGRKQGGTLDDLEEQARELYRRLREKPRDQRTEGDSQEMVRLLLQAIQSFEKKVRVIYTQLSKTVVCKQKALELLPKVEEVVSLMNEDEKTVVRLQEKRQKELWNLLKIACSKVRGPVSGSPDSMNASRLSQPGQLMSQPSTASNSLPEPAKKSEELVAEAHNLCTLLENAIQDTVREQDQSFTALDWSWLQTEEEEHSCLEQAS
The conditions noted are these: at 1 µM.

The target in test [9] is T4, Inhibitor of nuclear factor kappa-B kinase subunit beta (Homo sapiens). The conditions noted are these: at 10 µM.
The target of test [10] is Insulin receptor (Homo sapiens) (UniProt P06213). The conditions noted are these: at 1 µM.
Chain of Insulin receptor (Homo sapiens) (P06213 28-758 limits assumed): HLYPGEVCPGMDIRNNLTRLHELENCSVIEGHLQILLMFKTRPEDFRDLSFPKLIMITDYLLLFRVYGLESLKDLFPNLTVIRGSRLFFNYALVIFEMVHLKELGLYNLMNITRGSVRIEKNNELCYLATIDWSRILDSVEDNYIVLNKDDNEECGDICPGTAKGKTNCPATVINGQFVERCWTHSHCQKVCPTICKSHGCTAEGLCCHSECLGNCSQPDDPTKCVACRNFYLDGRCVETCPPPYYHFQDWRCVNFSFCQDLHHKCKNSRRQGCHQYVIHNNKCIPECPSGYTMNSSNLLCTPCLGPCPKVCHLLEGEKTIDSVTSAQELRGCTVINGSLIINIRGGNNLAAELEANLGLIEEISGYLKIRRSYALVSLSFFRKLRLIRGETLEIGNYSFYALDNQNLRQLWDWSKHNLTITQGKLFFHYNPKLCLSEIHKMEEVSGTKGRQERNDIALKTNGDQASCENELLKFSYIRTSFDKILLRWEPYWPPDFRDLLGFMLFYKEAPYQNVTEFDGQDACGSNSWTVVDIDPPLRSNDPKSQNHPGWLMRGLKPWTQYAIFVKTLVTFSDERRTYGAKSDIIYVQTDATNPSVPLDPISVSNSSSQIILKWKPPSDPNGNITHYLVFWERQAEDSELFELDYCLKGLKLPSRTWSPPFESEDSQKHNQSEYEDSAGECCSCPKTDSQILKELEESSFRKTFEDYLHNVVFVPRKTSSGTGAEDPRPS
Chain of Insulin receptor (Homo sapiens) (P06213 763-1382 limits assumed): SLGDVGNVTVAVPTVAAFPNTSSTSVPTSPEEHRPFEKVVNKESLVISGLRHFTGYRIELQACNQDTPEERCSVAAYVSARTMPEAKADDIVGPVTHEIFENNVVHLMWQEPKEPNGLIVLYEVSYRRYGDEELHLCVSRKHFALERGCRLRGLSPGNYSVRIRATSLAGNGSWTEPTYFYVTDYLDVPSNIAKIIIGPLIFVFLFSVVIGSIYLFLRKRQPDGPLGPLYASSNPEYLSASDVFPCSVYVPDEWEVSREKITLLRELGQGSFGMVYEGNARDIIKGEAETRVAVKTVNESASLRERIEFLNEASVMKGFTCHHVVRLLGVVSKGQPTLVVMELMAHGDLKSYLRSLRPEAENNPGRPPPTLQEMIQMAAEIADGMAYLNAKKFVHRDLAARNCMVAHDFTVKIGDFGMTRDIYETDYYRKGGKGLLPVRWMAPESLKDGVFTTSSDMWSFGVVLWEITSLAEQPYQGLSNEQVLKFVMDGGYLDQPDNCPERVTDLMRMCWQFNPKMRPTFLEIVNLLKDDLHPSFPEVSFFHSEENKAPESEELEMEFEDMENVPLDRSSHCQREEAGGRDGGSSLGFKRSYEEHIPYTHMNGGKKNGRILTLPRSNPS

Chain of Insulin-like growth factor 1 receptor (Homo sapiens) (P08069 31-736 limits assumed): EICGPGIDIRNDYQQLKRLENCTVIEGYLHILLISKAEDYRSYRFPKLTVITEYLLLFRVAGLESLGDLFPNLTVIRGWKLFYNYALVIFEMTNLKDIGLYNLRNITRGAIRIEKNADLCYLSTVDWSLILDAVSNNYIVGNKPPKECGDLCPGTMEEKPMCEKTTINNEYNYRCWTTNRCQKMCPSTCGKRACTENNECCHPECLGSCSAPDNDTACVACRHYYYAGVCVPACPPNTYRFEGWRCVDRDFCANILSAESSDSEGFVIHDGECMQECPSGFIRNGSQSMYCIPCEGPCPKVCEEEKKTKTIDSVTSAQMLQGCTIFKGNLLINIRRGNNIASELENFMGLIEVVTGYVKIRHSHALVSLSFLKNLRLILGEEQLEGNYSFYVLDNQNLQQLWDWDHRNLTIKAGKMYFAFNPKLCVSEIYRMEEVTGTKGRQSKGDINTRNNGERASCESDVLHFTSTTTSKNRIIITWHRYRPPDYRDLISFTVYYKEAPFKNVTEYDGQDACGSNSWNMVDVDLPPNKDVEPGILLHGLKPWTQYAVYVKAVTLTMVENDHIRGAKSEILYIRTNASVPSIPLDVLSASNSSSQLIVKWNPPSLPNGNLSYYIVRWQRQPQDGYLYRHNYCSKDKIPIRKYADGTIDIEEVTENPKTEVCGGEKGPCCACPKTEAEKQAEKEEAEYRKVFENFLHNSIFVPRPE
Chain of Insulin-like growth factor 1 receptor (Homo sapiens) (P08069 741-1367 limits assumed): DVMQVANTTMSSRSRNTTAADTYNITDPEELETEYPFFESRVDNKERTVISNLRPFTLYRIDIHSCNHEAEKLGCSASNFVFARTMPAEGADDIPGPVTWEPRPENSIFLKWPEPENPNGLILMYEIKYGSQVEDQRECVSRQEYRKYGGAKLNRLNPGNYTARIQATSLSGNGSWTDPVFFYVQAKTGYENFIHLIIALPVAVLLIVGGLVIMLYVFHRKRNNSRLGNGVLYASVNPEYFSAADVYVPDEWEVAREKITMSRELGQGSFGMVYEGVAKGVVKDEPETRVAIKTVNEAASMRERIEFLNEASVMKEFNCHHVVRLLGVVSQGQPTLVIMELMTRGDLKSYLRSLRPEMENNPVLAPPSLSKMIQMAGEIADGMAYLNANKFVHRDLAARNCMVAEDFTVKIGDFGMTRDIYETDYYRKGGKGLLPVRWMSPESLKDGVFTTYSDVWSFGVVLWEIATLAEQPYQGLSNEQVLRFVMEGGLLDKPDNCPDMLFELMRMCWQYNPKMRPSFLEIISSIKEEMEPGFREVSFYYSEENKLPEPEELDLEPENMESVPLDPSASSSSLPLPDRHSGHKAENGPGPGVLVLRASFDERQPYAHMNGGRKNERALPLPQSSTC

Consider `COc1ccc(C(=O)Nc2sc3c(c2C(N)=O)CCCC3)cc1OC`, for which the residual activity – broadly, the signal under treatment as a percentage of the control signal – in test [1] was 72%; in test [2], 71%; in [3] it was 71%; in [4], 92%; in [5] it was 87%; in test [6], 88%. Besides, the residual activity stood at 113% in test [7], 99% in test [8], 88% in [9] and 105% in test [10].

(Values after ChEMBL document CHEMBL2218924, “A broad activity screen in support of a chemogenomic map for kinase signalling research and drug discovery” (Biochem J, 2013).)
